Screen size: about 3,200 compounds; about 2,900 (91%) were called active.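 Rule for the calls: active = fitted half-maximal effect concentration at most a set number of log units above the top dose; inactive = fitted half-maximal concentration further above the top dose.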 The set was probably picked from earlier hits. This is one part of the list. Potency and affinity values are given separately.
Test: growth inhibition of control SK(-) GAS strain, dose response, counter-screen for streptokinase expression inhibitor project, luminescence, kanamycin, BacTiterGlo, confirmation (AID 1900)
Conditions: SK(-)GAS Streptococcus pyogenes + kanamycin, BacTiterGlo viability, 6 h; at 15 µM (top of the series)

Compound | activity change, negative = inhibition
O=C(Nc1cccc(-c2nc3ccccc3[nH]2)c1)c1ccc(C(=O)Nc2cccc(-c3nc4ccccc4[nH]3)c2)cc1 | -32.9% (active)
N#C/C(=C\c1ccc(/C=C(/C#N)c2nn(CCO)c(N)c2C#N)cc1)c1nn(CCO)c(N)c1C#N | -56% (active)
COc1cccc2sc(Nc3nnc(-c4ccccc4Cl)o3)nc12 | -41.8% (active)
COc1ccccc1N=c1oc2cc(O)ccc2cc1C(N)=O | -48.9% (active)
FC(F)Oc1ccccc1C1CC(c2ccc(Br)s2)Nc2ncnn21 (configuration not stated) | -52.4% (active)
CC(C)(C)c1csc(NNC(=O)c2ccc(Br)cc2)n1 | -78.7% (active)
O=C(Nc1ccccc1Sc1ccccc1)c1ccccc1F | -63% (active)

— PubChem BioAssay AID1900 (Broad Institute, 2009)
